Source: PubChem
MITF TRPM1 HTS: MITF TRPM1 promoter activation in melanoma cells; SK-MEL-5 TRPM1-promoter luciferase, 24 h; % of positive control, neutral wells = 0; activation, % at 12.5 µM; 300,000 tested, 0.75% active;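 active means mean activation of at least 80% with every replicate also reaching 80%; inconclusive means mean reaches 80% but some replicate falls short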;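 further: 0% = neutral control wells and 100% = parthenolide positive control wells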
HSF1 inh: HSF1 inhibition; 300,000 tested, 0.77% active; activity change, negative = inhibition, % at 7.5 µM (by protocol); AID 2098; NIH3T3-HGL HSE-luciferase, MG132-induced, luminescence 8 h; stronger effect = lower value;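 active means more than half of replicate wells show activity change below -50%, luminescence cut by over half; inconclusive means some wells, but at most half, below -50%; inactive means no replicate well below -50%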;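 further: luciferase reports HSF-1 transcriptional activity via heat shock element; 0% = median of DMSO wells and -100% = zero luminescence signal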
Wnt act: activators of Wnt/beta-catenin signaling; AID 743398; Wnt/beta-catenin reporter cell assay, activator, plate reader; activation, % at 9.35 µM; 300,000 tested, 1.2% active; in the data active means activation above about 30%, passing the limit was not always enough; inconclusive means no clear call, values can overlap the other calls;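 further: 0% = neutral control wells and 100% = positive control wells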
esBAF inh: blocks esBAF chromatin remodeling in mouse ES cells | Bmi1-luciferase knock-in reporter, 24 h; 100% = twice the neutral-well signal | reporter increase, % at 12.5 µM | 350,000 tested, 2% active | AID 602393; in the data active means activation above about 40%; inconclusive means no clear call, values can overlap the other calls;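 further: 0% = median of the plate's neutral control wells and 100% = double that signal; a rise in the Bmi1 reporter signal indicates esBAF inhibition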
HSF1 activator: increases HSF-1 driven luciferase reporter signal; 300,000 tested, 1.7% active; NIH3T3-HGL HSF-1 luciferase reporter, MG132, 8 h; 100% = twice DMSO control signal; activation, % at 9 µM;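 active means mean replicate activation of at least 50% with a set share of replicates each reaching 50%; inconclusive means only one of those two conditions met; inactive means mean below 50% and too few replicates reaching it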;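 further: 0% = median of the neutral control wells and 100% = twice that signal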
* hit, by the source's call. Most compounds without a hit are left out; they make up all but 3.8% or so of the library.

Results for COc1ccc(Nc2oc(-c3ccc(OC)cc3)nc2C#N)cc1 ?
HSF1 inh: 53; Wnt act: 32*; HSF1 activator: 68*

How did O=C(COc1cccnc1[N+](=O)[O-])Nc1cc(Cl)ccc1Cl do in these assays?
MITF TRPM1 HTS: 67; Wnt act: -2; esBAF inh: 48*

How did O=C(c1ccc(Br)cc1)c1coc2ccc(O)cc12 do in these assays?
MITF TRPM1 HTS: inconclusive; HSF1 inh: -22; Wnt act: 40*; HSF1 activator: -24

Results for COc1ccccc1OCC(=O)NCCC1=CCCCC1 ?
MITF TRPM1 HTS: -3; HSF1 inh: -2; HSF1 activator: 6

How did O=C(Nc1ccccc1)c1cc2ccccc2o1 do in these assays?
MITF TRPM1 HTS: -8; HSF1 inh: 19; Wnt act: 35*; esBAF inh: -8; HSF1 activator: 47

Results for CCCC(=O)NC(C)c1nc2ccccc2[nH]1 (stereo not given) ?
HSF1 inh: -3; Wnt act: 0; esBAF inh: 5; HSF1 activator: -3

What do the screens show for `COc1ccc(C(=O)c2no[n+]([O-])c2C(=O)c2ccc(OC)cc2)cc1`?
MITF TRPM1 HTS: -54; HSF1 inh: 14; HSF1 activator: 2

How did Cc1cc(-c2nnc(-c3cc4ccccc4oc3=O)o2)c(C)n1-c1ccccc1 do in these assays?
HSF1 inh: -8; esBAF inh: 54*; HSF1 activator: -9

Results for Cc1nc(C)c(-c2csc(Nc3ccc(O)cc3C)n2)s1 ?
MITF TRPM1 HTS: 25; HSF1 inh: 1; Wnt act: 2; esBAF inh: 19; HSF1 activator: 18

Results for c1ccc(-c2noc(-c3ccc4c(c3)OCO4)n2)cc1 ?
MITF TRPM1 HTS: 3; HSF1 inh: -21; Wnt act: 12; HSF1 activator: -13

Results for Brc1ccc(CSc2nnc(-c3ccco3)o2)cc1 ?
MITF TRPM1 HTS: 33; HSF1 inh: 36; HSF1 activator: 56*

How did C[C@H](CO)N1C[C@H](C)[C@@H](CN(C)C(=O)CN(C)C)Oc2ncc(-c3ccccc3F)cc2C1=O do in these assays?
esBAF inh: 6

Results for COc1ccc(NC(=O)c2cnc3sccn3c2=O)cc1 ?
MITF TRPM1 HTS: 19; HSF1 inh: 11; Wnt act: 42*; HSF1 activator: 5

What do the screens show for `COc1ccc(C(=O)/C=C/Nc2ccc(C)cn2)cc1OC`?
MITF TRPM1 HTS: 18; HSF1 inh: 26; esBAF inh: 60*; HSF1 activator: 44

What do the screens show for `NNC(=O)c1ccc(COc2ccc3c(c2)CCC3)cc1`?
MITF TRPM1 HTS: 17; HSF1 inh: 6; Wnt act: 11; HSF1 activator: 22

Results for C/C=C/c1ccc2c(c1)O[C@@H](CN(C)C(=O)c1cccc(F)c1)[C@@H](C)CN([C@@H](C)CO)S2(=O)=O ?
esBAF inh: -1

How did O=C(N/N=C/c1ccc(-c2cccc([N+](=O)[O-])c2)o1)c1cccs1 do in these assays?
MITF TRPM1 HTS: -10; HSF1 inh: 13; Wnt act: 14; HSF1 activator: 25

How did O=C(Nc1ccc(F)cc1Cl)c1ccc2c(=O)n3c(nc2c1)CCC3 do in these assays?
MITF TRPM1 HTS: 102*; HSF1 inh: 10; Wnt act: 29; esBAF inh: inconclusive; HSF1 activator: 31

What do the screens show for `CCOc1ccc2nc(N3CCCCCC3)sc2c1`?
MITF TRPM1 HTS: 64; HSF1 inh: 45; Wnt act: 21; esBAF inh: 3; HSF1 activator: 72*

How did OCCN=Cc1c(O)[nH]c2ccccc12 do in these assays?
MITF TRPM1 HTS: -3; HSF1 inh: -8; esBAF inh: -9; HSF1 activator: 1

What do the screens show for `O=C(CCCCCCN1C(=O)c2ccccc2C1=O)N1CCC(c2ccccc2)C1` (stereo not given)?
MITF TRPM1 HTS: -4; HSF1 inh: -64*; HSF1 activator: -71

How did COc1ccc(CN(C)C[C@@H]2Oc3ccc(NC(=O)C4CC4)cc3CC(=O)N([C@@H](C)CO)C[C@@H]2C)cc1 do in these assays?
esBAF inh: -1

How did O=C(NC(=S)NCCc1ccccc1)c1ccccc1 do in these assays?
MITF TRPM1 HTS: 37; HSF1 inh: 14; Wnt act: 7; esBAF inh: 67*; HSF1 activator: 24

How did COc1cc(NC(=O)c2ccc([N+](=O)[O-])o2)ccc1NC(=O)c1cccs1 do in these assays?
MITF TRPM1 HTS: -88; HSF1 inh: 69; Wnt act: -5; esBAF inh: -19; HSF1 activator: 127*

How did CN(CC(=O)N1CCCCCC1)S(=O)(=O)c1ccc(F)cc1 do in these assays?
MITF TRPM1 HTS: 31; HSF1 inh: 9; Wnt act: 8; esBAF inh: 54*; HSF1 activator: -3
